# Laboratory results taken from ChEMBL document CHEMBL3988442, “University of Dundee, Small-Polar-MMV Screening Library” (2021).
# Molecular target: T1, Methionyl-tRNA synthetase, putative (Leishmania donovani (strain BPK282A1)) (UniProt E9BF75)
# T1 sequence (whole entry): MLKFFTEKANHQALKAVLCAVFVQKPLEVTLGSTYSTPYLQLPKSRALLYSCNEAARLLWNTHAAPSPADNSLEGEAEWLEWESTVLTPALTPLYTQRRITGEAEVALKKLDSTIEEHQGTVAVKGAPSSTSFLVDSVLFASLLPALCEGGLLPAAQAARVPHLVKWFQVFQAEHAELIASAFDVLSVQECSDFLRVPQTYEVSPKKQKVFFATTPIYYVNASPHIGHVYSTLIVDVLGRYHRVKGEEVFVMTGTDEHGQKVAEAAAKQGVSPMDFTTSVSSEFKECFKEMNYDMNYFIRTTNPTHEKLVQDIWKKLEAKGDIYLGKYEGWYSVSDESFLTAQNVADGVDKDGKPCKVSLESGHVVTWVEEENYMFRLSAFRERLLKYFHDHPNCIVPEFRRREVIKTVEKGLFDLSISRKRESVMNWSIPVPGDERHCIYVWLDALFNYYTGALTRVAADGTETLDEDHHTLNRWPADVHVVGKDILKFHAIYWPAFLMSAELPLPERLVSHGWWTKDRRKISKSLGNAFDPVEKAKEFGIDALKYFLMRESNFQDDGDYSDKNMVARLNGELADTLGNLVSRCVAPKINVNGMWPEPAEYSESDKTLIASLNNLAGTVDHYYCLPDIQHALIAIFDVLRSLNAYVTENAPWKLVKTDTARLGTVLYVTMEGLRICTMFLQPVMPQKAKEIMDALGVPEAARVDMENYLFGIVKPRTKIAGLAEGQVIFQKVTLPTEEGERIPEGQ
# Test: Leishmania donovani Methionine tRNA synthetase (LdMetRS):v7. Dose response assay
# Format: functional
# Set-up: conc 80 nM, time 150 minutes
compound,measurement,setting,value
CCN(CC)c1ccc2ccc(C(=O)NC3CCCC3)cn12,PXC50,MAX_EFFECT 33.58778626,< 4
same,PXC50,MAX_EFFECT 39.03508772,< 4
Cc1nc(N2CC(N3CCCCC3C)C2)c2ccsc2n1 (stereo not drawn),PXC50,MAX_EFFECT 5.319148936,< 4
same,PXC50,MAX_EFFECT 5.699481865,< 4
CS(=O)(=O)N1CCN(c2ccc3ccc(C(=O)NC4CCOCC4)cn23)CC1,PXC50,"BOTTOM 2.519402955, HILLSLOPE 2.221498876, MAX_EFFECT 53.88127854, TOP 54.22998304",4.8
same,PXC50,"BOTTOM -4.408166057, HILLSLOPE 3.645653811, MAX_EFFECT 56.79245283, TOP 54.33837105",4.78
CC(=O)N1CCCC(NC(=O)c2ccc3ccc(N4CCN(S(C)(=O)=O)CC4)n3c2)C1 (stereo not drawn),PXC50,"BOTTOM 3.656156878, HILLSLOPE 2.486754691, MAX_EFFECT 66.17915905, TOP 66.88204214",4.81
same,PXC50,"BOTTOM -4.526143978, HILLSLOPE 1.702686974, MAX_EFFECT 60.76555024, TOP 62.80104332",5
COCCN(CC1CC1)c1nc(CCN)nc2sc(C)c(C)c12,PXC50,MAX_EFFECT 32.65306122,< 4
same,PXC50,MAX_EFFECT 36.11111111,< 4
Cc1nc(N2CCNC(=O)CC2C)c2c(CC(C)C)csc2n1 (stereo not drawn),PXC50,MAX_EFFECT 4.918032787,< 4
same,PXC50,MAX_EFFECT 7.486631016,< 4
Cc1cc(C)n(-c2nc(NCC(C)(C)O)c3c4c(sc3n2)CCCC4)n1,PXC50,MAX_EFFECT 11.97916667,< 4
same,PXC50,MAX_EFFECT 40.35087719,< 4
OC1CN(c2nc(C3CC3)nc3sc4c(c23)CCCC4)C1,PXC50,MAX_EFFECT 6.914893617,< 4
same,PXC50,MAX_EFFECT 8.808290155,< 4
Nc1noc2ccc(-c3cnc4ccc(Cl)nn34)cc12,PXC50,MAX_EFFECT 1.526717557,< 4
same,PXC50,MAX_EFFECT 4.824561404,< 4
CCN1CCN(c2nc(-c3cccc(OC)c3)cc(C(F)(F)F)n2)CC1,PXC50,MAX_EFFECT 17.85714286,< 4
same,PXC50,MAX_EFFECT 18.43434343,< 4
COc1ccc(-c2cc(C(F)(F)F)nc(N3CCCC3)n2)cc1,PXC50,MAX_EFFECT 5.85106383,< 4
same,PXC50,MAX_EFFECT 7.772020725,< 4
Cc1nc(NCc2noc(C3CCCO3)n2)c2ccsc2n1 (stereo not drawn),PXC50,MAX_EFFECT 9.660574413,< 4
same,PXC50,MAX_EFFECT 12.53263708,< 4
Cc1sc2nc(-c3cccs3)nc(NCCN3CCOCC3)c2c1C,PXC50,MAX_EFFECT 8.542713568,< 4
same,PXC50,MAX_EFFECT 8.5995086,< 4
Cc1nc(N2CCCC(N)CC2)c2ccsc2n1 (stereo not drawn),PXC50,MAX_EFFECT 0.0,< 4
same,PXC50,MAX_EFFECT 3.10880829,< 4
Cc1ncc(CNc2cnccc2CO)s1,PXC50,MAX_EFFECT 4.225352113,< 4
same,PXC50,MAX_EFFECT 9.814814815,< 4
Cc1nc(O)cc(C2CCN(c3nc(C)nc4sccc34)CC2)n1,PXC50,MAX_EFFECT 2.659574468,< 4
same,PXC50,MAX_EFFECT 5.699481865,< 4
NC(=O)c1ccc(Cl)cc1Cl,PXC50,MAX_EFFECT 4.967602592,< 3
same,PXC50,MAX_EFFECT 16.92015209,< 3
OCCN1CCC(F)(F)C2(CCN(c3cnccn3)C2)C1 (stereo not drawn),PXC50,MAX_EFFECT 3.174603175,< 4
same,PXC50,MAX_EFFECT 14.57943925,< 4
CCOC(=O)c1sc2nc(CN3CCCCC3)nc(NC3CC3)c2c1C,PXC50,MAX_EFFECT 16.58291457,< 4
same,PXC50,MAX_EFFECT 18.42751843,< 4
CC(C)C[C@H](N)COc1ccccc1-c1ccnn1C,PXC50,MAX_EFFECT 4.572564612,< 4
same,PXC50,MAX_EFFECT 5.733944954,< 4
Cc1nc(NC2CCCC2)c2c3c(sc2n1)CCCC3,PXC50,MAX_EFFECT 28.64583333,< 4
same,PXC50,MAX_EFFECT 30.70175439,< 4
CC(C)(C)OC(=O)N1CCN(c2ccc3ccc(C(=O)NC4CCCC4)cn23)CC1,PXC50,MAX_EFFECT 20.86513995,< 4
same,PXC50,MAX_EFFECT 27.19298246,< 4
CS(=O)(=O)N1CCN(c2ccc3ccc(C(=O)NCc4ccccc4)cn23)CC1,PXC50,"BOTTOM 9.61795032, HILLSLOPE 2.1052237, MAX_EFFECT 58.50091408, TOP 60.20064035",4.73
same,PXC50,"BOTTOM -0.0629, HILLSLOPE 2.117070317, MAX_EFFECT 53.11004785, TOP 51.4182088",5.1
Cc1nc(N2CCC(N3CCSCC3)CC2)c2ccsc2n1,PXC50,MAX_EFFECT 8.29015544,< 4
same,PXC50,MAX_EFFECT 9.042553191,< 4
Cc1nc(N2CCCC2)c2c3c(sc2n1)CCCC3,PXC50,MAX_EFFECT 9.895833333,< 4
same,PXC50,MAX_EFFECT 12.71929825,< 4
Cc1ccc(-c2cc(C(F)(F)F)nc(NCCCN(C)C)n2)cc1,PXC50,MAX_EFFECT 7.446808511,< 4
same,PXC50,MAX_EFFECT 8.808290155,< 4
O=c1cc(NCCCNCc2c[nH]c3ccc(Br)cc23)[nH]c2ccccc12,PXC50,"BOTTOM 0.0, HILLSLOPE 1.551467474, MAX_EFFECT 106.0606061, TOP 104.4534441",5.79
same,PXC50,"BOTTOM 0.546192845, HILLSLOPE 1.22385612, MAX_EFFECT 106.0465116, TOP 107.4209254",5.79
COC(=O)c1sc2nc(C)nc(N(C)Cc3cc(C)on3)c2c1C,PXC50,MAX_EFFECT 8.556149733,< 4
same,PXC50,MAX_EFFECT 12.02185792,< 4
COC(=O)c1sc2nc(C)nc(NCc3cccnc3)c2c1C,PXC50,MAX_EFFECT 10.38251366,< 4
same,PXC50,MAX_EFFECT 11.22994652,< 4
Nc1noc2ccc(-c3cnc4ccc(NCCN5CCC(F)(F)CC5)nn34)cc12,PXC50,MAX_EFFECT 10.96491228,< 4
same,PXC50,MAX_EFFECT 13.23155216,< 4
COCCNC(=O)c1ccc2ccc(N(C)CC3CC3)n2c1,PXC50,MAX_EFFECT 29.93197279,< 4
same,PXC50,MAX_EFFECT 41.12149533,< 4
CS(=O)(=O)N1CCN(c2ccc3ccc(C(=O)NC4CCCC4)nn23)CC1,PXC50,MAX_EFFECT 4.387568556,< 4
same,PXC50,MAX_EFFECT 8.612440191,< 4
Nc1nc(CSc2nnc[nH]2)nc2sc3c(c12)CCCC3,PXC50,MAX_EFFECT 21.33333333,< 4
same,PXC50,MAX_EFFECT 26.98412698,< 4
Cc1nc(N2CCNC(=O)CC2)c2c(CC(C)C)csc2n1,PXC50,MAX_EFFECT 6.557377049,< 4
same,PXC50,MAX_EFFECT 9.625668449,< 4
